Data on 24 molecules can be found in PubChem BioAssay (NCATS).

Structures are written as SMILES. Where “and” joins values, the source holds several entries; their conditions need not be identical. Identical values can stand only once. A number with no mark means an inactive call. Records with an inconclusive call do not appear. Calls of active or inactive are those of the source. The call rests on the fitted dose curve; in most records, active means well fitted curve in the direction sought with a large enough effect; inconclusive means small, poorly fitted or top-dose-only effect, or another doubt; inactive means no such curve, though single readings can be large; an effect the other way counts as inactive or inconclusive.

The nature of experiment [1]: Primary qHTS for inhibitors of nuclear receptor binding SET domain protein 2 (NSD2) in an RCH-ACV wild type WT cells (2C) (AID 1645877). Further: nearly all actives have a fitted effect of over 70% in size. Further: potency means the concentration at half of the fitted maximal effect.
Experiment [2] concerns the target Glutathione peroxidase 1 (Homo sapiens) (UniProt P07203). The experiment in a line: Primary qHTS Assay for Inhibitors of Recombinant Selenoprotein Glutathione Peroxidase 1 (GPX1) (AID 1845191). Further: nearly all actives have a fitted effect of over 65% in size. Further: potency means the concentration at half of the fitted maximal effect. On activity, negative = inhibition: on the % scale 0 is the no-effect control and ±100 the full control effect. Summed up:
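GPX1 10 nM, GR 100 nM, GSH 1 mM, NADPH 0.5 mM, CHP 0.5 mM (final). 30-min cpd preincubation, RT. Ex340/Em450 read t=0, t=15 min.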

The target in experiment [3] is Phospholipid hydroperoxide glutathione peroxidase GPX4 (Homo sapiens) (UniProt P36969). As to the kind of experiment: Primary qHTS Assay for Inhibitors of Recombinant Selenoprotein Glutathione Peroxidase 4 (GPX4) (AID 1845192). Further: series mostly up to about 50 µM; on the % scale 0 is the no-effect control and ±100 the full control effect; nearly all actives have a fitted effect of over 65% in size. Summed up: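 qHTS, GR-coupled: GPX4 200 nM + cpd 30 min RT → GSH 1 mM, NADPH 0.5 mM, GR 100 nM → CHP 0.5 mM start; fluor 340/450 at t0 and t15 min; no-enzyme wells as control.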
Sequence of Phospholipid hydroperoxide glutathione peroxidase GPX4 (Homo sapiens) (P36969 whole entry, looked up): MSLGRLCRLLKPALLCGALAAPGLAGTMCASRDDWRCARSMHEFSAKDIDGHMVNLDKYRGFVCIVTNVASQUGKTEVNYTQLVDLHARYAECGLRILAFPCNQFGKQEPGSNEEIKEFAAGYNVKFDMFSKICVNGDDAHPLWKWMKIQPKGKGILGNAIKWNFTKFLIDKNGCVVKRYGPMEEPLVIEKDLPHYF

For experiment [4], the target named is Luciferin 4-monooxygenase (Photinus pyralis) (UniProt P08659). As to the kind of experiment: Primary firefly luciferase (FLuc) qHTS assay for identification of artifact compounds. (AID 1845220). Further: nearly all actives have a fitted effect of over 60% in size.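 On activity change, negative = inhibition: series mostly up to about 54 µM; plate controls were DMSO vehicle for no effect and no enzyme for full effect.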 The procedure, abridged: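 qHTS, 15 min compound preincubation with substrate (10 uM luciferin, 10 uM ATP) at RT, then 10 nM FLuc; 5 min; luminescence; % inhibition vs no-enzyme/DMSO controls, 4-parameter Hill fit.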

The nature of experiment [5]: Primary redox qHTS assay for identification of artifact compounds. (AID 1845223).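 Further: 0% = DMSO and 100% = reference compound.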 The procedure, abridged: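 Redox-cycling detection via DTT (250 uM final) oxidation coupled to Amplex Red (25 uM)/HRP (250 mU/mL) in HBSS. 15 min preincubation plus 30 min after DTT, room temperature. Ex/Em 525/598 nm; 4-parameter Hill fit against DMSO and 10 uM DA3003.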
Experiment [6] is described as follows: Primary fluorescence-based thiol-reactive (MSTI) qHTS assay for identification of artifact compounds. (AID 1845221). Further: nearly all actives have a fitted effect of over 65% in size. Further: potency means the concentration at half of the fitted maximal effect.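 On activity change, negative = thiol reactive: series mostly up to about 54 µM; thiol-reactive compounds lower the probe fluorescence signal.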 The procedure, abridged: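 A multi-concentration qHTS design tested compounds against 4 uM MSTI, pH 7.4 phosphate-buffered saline. Plates were protected from light for 1 h at room temperature before imaging fluorescence.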
Experiment [7] concerns Nanoluciferase (engineered Oplophorus gracilirostris luciferase). As to the kind of experiment: Primary Nanoluciferase (NLuc) qHTS assay for identification of artifact compounds. (AID 1845222). Further: series mostly up to about 54 µM. Summed up: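 Luminescence read-out of secreted NLuc in S16 cell conditioned medium (1:55); compounds tested with 15 min RT preincubation, then Nano-Glo substrate 1:100, 5 min. % inhibition vs no-enzyme and DMSO controls, 4-parameter Hill fit.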

Sequence of Glutathione peroxidase 1 (Homo sapiens) (P07203 whole entry, looked up): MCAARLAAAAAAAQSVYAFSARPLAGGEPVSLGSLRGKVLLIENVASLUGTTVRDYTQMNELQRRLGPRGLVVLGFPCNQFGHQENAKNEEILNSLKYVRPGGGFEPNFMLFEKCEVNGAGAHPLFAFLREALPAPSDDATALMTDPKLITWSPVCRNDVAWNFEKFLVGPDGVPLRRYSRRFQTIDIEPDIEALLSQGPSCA

As for `C=C1CN(Cc2ccc(C(=O)Nc3ccccc3N)cc2)C(=O)c2ccccc21`, the Potency in experiment [1] is 230 nM (active). Moreover, the Potency result in experiment [2], in experiment [3], in experiment [4] and in experiment [5] was “inactive” in each case.

Regarding `CC(C)[C@@H](CS(=O)(=O)C(C)C)N1C(=O)[C@@](C)(CC(=O)O)C[C@H](c2cccc(Cl)c2)[C@H]1c1ccc(Cl)cc1`, the Potency in experiment [1] was 515 nM (active) and 662 nM (active). In addition, the Potency entry in experiment [2], in experiment [4], in experiment [6] and in experiment [7] was “inactive” each time.

For `C/C=C/c1ccc(O[C@@H]2O[C@H](CO)[C@@H](O)[C@H](O)[C@H]2O)c(OC)c1`, the Potency result in experiment [1], in experiment [2], in experiment [3], in experiment [4] and in experiment [5] was “inactive” in each case.

For the molecule `COC(=O)C1=CO[C@@H](O[C@@H]2O[C@H](CO)[C@@H](O)[C@H](O)[C@H]2O)[C@@H]2C(CO)=CC[C@]12O`, the Potency entry in experiment [1], in experiment [2], in experiment [3], in experiment [4], in experiment [7] and in experiment [5] was “inactive” in each case.

Regarding `CC(/C=C/C1=CC2=CC(=O)C(C)(O)C(O)C2=CO1)=C\C(C)CCO` (stereo not given), the Potency entry in experiment [1], in experiment [2], in experiment [3], in experiment [4], in experiment [7] and in experiment [5] was “inactive” each time.

Turning to `CC(=O)N1CCc2ccc(O)c(OC3OC(COC4OCC(O)(CO)C4O)C(O)C(O)C3O)c2C1Cc1ccc(O)cc1` (stereo not given), the Potency entry in experiment [1], in experiment [2], in experiment [4], in experiment [6], in experiment [7] and in experiment [5] was “inactive” each time.

For `CC(C)=CCC/C(C)=C/CCC1(C)Oc2c(c(O)cc3c2CN(C(CCC(=O)O)C(=O)O)C3=O)CC1O` (stereo not given), the Potency result in experiment [1], in experiment [2], in experiment [3], in experiment [4], in experiment [7] and in experiment [5] was “inactive” in each case.

`COCC1OC(OC(C)(C)C2CCC3(C)C=C(C4CCC5C4(C)CC(O)C4OC(C(C)(C)OC6OC(CO)C(O)C(O)C6NC(C)=O)CCC45C)CCC3O2)C(NC(C)=O)C(O)C1O` (stereo not given): the outcome in experiment [1] is “inactive [at 9.23 µM]”. The Potency entry in experiment [2] is “inactive”. The activity change, negative = inhibition in experiment [4] is 0.545% [at 11.6 µM]. Besides, in experiment [6], the activity change, negative = thiol reactive was 5.19% [at 11.5 µM]. Also, the activity, negative = inhibition in experiment [7] was -0.592% [at 11.6 µM]. Also, the redox activity (% of DA3003) in experiment [5] is 3.42% [at 11.5 µM].

In the case of `COC(=O)C1=COC(OC2OC(CO)C(O)C(O)C2O)C2C1C=CC2(O)CO` (stereo not given), the Potency result in experiment [1], in experiment [2], in experiment [3], in experiment [4] and in experiment [5] was “inactive” each time.

Turning to `C(#Cc1nc2ncccc2nc1OCCN1CCCC1)c1ccccc1`, in experiment [1], the Potency was 2300 nM (active). The Potency result in experiment [2], in experiment [3], in experiment [6] and in experiment [7] was “inactive” each time.

For the molecule `COc1ccc([C@@H]2OC[C@H]3[C@@H]2CO[C@@H]3c2ccc(OC3OC(CO)C(O)C(O)C3O)c(OC)c2)cc1OC` (stereo not given in full), the Potency entry in experiment [1], in experiment [2], in experiment [4] and in experiment [7] was “inactive” throughout. In addition, in experiment [6], the Potency was 8.22 µM (active).

In the case of `Cn1nnc(-c2ccc(-c3ccc(N4C[C@H](CO)OC4=O)cc3F)cn2)n1`, the Potency entry in experiment [1], in experiment [2], in experiment [3], in experiment [6], in experiment [7] and in experiment [5] was “inactive” each time.

As for `CC(O)/C=C/C1C(C)C(O[C@@H]2O[C@H](CO)[C@@H](O)[C@H](O)[C@H]2O)C(O)CC1(C)C` (stereo not given in full), the Potency result in experiment [1], in experiment [2], in experiment [3], in experiment [4] and in experiment [5] was “inactive” throughout.

Turning to `CC1CC2OC3(OC2C(C)(C)O)C1C1(C)CCC24CC25CCC(O[C@@H]2OC[C@@H](O)[C@H](O)[C@H]2O)C(C)(C)C5CC=C4C1(C)C3O` (stereo not given in full), the Potency result in experiment [1], in experiment [2], in experiment [3], in experiment [4], in experiment [7] and in experiment [5] was “inactive” throughout.

As to `CCN1CCN(Cc2ccc(NC(=O)c3ccc(C)c(NC(=O)c4cncc(-c5cccs5)c4)c3)cc2C(F)(F)F)CC1`, in experiment [1], the Potency is 51.5 nM (active) and 186 nM (active). Besides, the Potency result in experiment [2], in experiment [3], in experiment [6], in experiment [7] and in experiment [5] was “inactive” throughout.

For `CC(C)CC(=O)OC1OC=C(CO[C@@H]2O[C@H](CO)[C@@H](O)[C@H](O)[C@H]2O)C2CC(O)C(O)(CO)C12` (stereo not given in full), the Potency result in experiment [1], in experiment [2], in experiment [3], in experiment [4], in experiment [7] and in experiment [5] was “inactive” each time.

Regarding `CC1COC(Nc2ccc3ncnc(Nc4ccc(OCc5nccs5)c(Cl)c4)c3c2)=N1` (stereo not given), the Potency in experiment [1] was 12900 nM (active). The Potency result in experiment [2], in experiment [3], in experiment [6] and in experiment [5] was “inactive” throughout.

For the molecule `Cc1ccc(-c2ccc3ncc4c(c3n2)n(C2CCN(C(=O)[C@H](C)O)CC2)c(=O)n4C)cn1`, the values for the Potency in experiment [1] and in experiment [2] were 74.2 nM (active) and 22.7 µM (active), respectively. The Potency entry in experiment [4], in experiment [6], in experiment [7] and in experiment [5] was “inactive” in each case.

Turning to `C[C@@H]1C[C@@H]2O[C@H]2/C=C\C=C\C(=O)Cc2c(Cl)c(O)cc(O)c2C(=O)O1`, the Potency in experiment [1] was 450 nM (active). Further, the Potency entry in experiment [3], in experiment [4], in experiment [6] and in experiment [7] was “inactive” in each case.

Consider `CCOC(=O)C(CCc1ccccc1)NC1CSC(c2cccs2)CN(CC(=O)O)C1=O` (stereo not given), for which the Potency entry in experiment [1], in experiment [3], in experiment [4], in experiment [6] and in experiment [7] was “inactive” throughout.

As to `OC[C@@]1(O)CO[C@@H](OC[C@H]2O[C@@H](Oc3c[nH]c4ccccc34)[C@H](O)[C@@H](O)[C@@H]2O)[C@@H]1O`, the Potency result in experiment [1], in experiment [2], in experiment [4], in experiment [7] and in experiment [5] was “inactive” each time.

As to `CC1CCC2(OC1)OC1CC3C4CCC5C[C@@H](O[C@@H]6O[C@H](CO[C@@H]7OC[C@@H](O)[C@H](O)[C@H]7O)[C@H](O)[C@H](O)[C@H]6O)CC[C@]5(C)C4CC[C@]3(C)C1C2C` (stereo not given in full), the Potency result in experiment [1], in experiment [2], in experiment [4], in experiment [7] and in experiment [5] was “inactive” each time.

Consider `O=C(c1ccc(/C=C/c2n[nH]c3ccccc23)cc1)N1CCNCC1`, for which the Potency in experiment [1] was 515 nM (active) and 1.86 µM (active). For the same molecule, the Potency result in experiment [2], in experiment [6], in experiment [7] and in experiment [5] was “inactive” in each case.

On to `CC[C@]1(O)CC2CN(CCc3c([nH]c4ccccc34)[C@@](C(=O)OC)(c3cc4c(cc3OC)N(C=O)[C@H]3[C@@](O)(C(=O)OC)[C@H](OC(C)=O)[C@]5(CC)C=CCN6CC[C@]43[C@@H]65)C2)C1` (stereo not given in full), for which the Potency in experiment [1] was 6.4 nM (active). For the same molecule, the Potency result in experiment [3], in experiment [4], in experiment [6] and in experiment [7] was “inactive” in each case.
